Measurements taken from PubChem BioAssay AID488857 (Sanford-Burnham Center for Chemical Genomics, 2010).
About 560 (40%) of roughly 1,400 compounds were called active.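 The calls were made as follows: active = mean inhibition over duplicate tests at 10 µM above 50%; inactive = the rest.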 So high a share suggests a set chosen from earlier hits. The list shows a part of the results.

Test: ASC/caspase-1 reporter retest in S. cerevisiae at one dose, specificity check for NALP1 project (AID 488857)
Conditions: S. cerevisiae ASC/Caspase-1, beta-galactosidase luminescence, 24 h; at 10 µM; hits give high values

inhibition, inactive:
CC1CN(C(=O)Nc2ccc3c(c2)OCO3)CC(C)O1 (stereo not given) 27.1%, COc1cc(/C=C(\NC(C)=O)C(=O)Nc2cccc(O)c2)ccc1OC(C)=O 42%, O=C(NCc1cccnc1)C1CCN(S(=O)(=O)c2cccnc2)CC1 42.8%, CCC1(CC)Cc2ccccc2C(Nc2c(C)n(C)n(-c3ccccc3)c2=O)=N1 18.9%, COC(=O)c1ccccc1SC1CC(=O)N(c2ccccc2)C1=O (stereo not given) 49.2%, COCC(=O)OCC(=O)Nc1cc(C(C)(C)C)nn1-c1ccccc1 21.4%, Cc1ccc(S(=O)(=O)NCc2ccc(C(=O)NCCCN3CCC(Cc4ccccc4)CC3)cc2)cc1 20.4%, Cn1nnc(NC(=O)/C=C/c2ccco2)n1 45.4%, CC(OC(=O)Cc1c(F)cccc1Cl)C(=O)NCCC1=CCCCC1 (stereo not given) 46.8%, CC1CN(S(=O)(=O)c2ccc(C(=O)Nc3nc(-c4cc5ccccc5o4)cs3)cc2)CC(C)O1 (stereo not given) 32.9%, COc1ccc(C)cc1NC(=O)c1ccc(CN2CCN(c3ccccc3)CC2)cc1 33.5%, COC(=O)c1ccccc1NC(=O)C1CCN(C(=O)c2cc(OC)cc(OC)c2)CC1 34.1%, CCOCCCn1c(=NC(C)=O)c(C(=O)OCC)cc2c(=O)n3ccccc3nc21 19.2%, O=S(=O)(CC12C3C4C5C1C2C(Br)(C43)C51OCCO1)c1ccccc1 (stereo not given) 38.5%, Cc1cccc(N2Cc3ccccc3C2=NC(=O)c2ccc(Cl)nc2)c1 28.3%, COc1cc(-c2nc(C(F)(F)F)c(OC)o2)cc(OC)c1OC 44.9%, O=[N+]([O-])c1cc2oc3c(c2c(C=NCc2ccccc2)c1O)CCCC3 42.5%, CCOc1nc(N2CCOCC2)nc(N2CCOCC2)n1 43.6%, CCCNCC1COc2ccccc2O1 (stereo not given) 37.9%, O=C(Nc1cccc(F)c1)c1ccc(CSc2ccccc2)o1 37.5%, O=C(NCCCN1CCc2ccccc2C1)Nc1ccc(Br)cc1 43.3%, O=C(Nc1ccc(F)cc1)c1cccnc1N1CCCCC1 43.2%, O=C(COC(=O)/C=C/c1cccs1)Nc1nc(-c2ccccc2)cs1 13.3%, CN(C)Cc1ccccc1COc1ccccc1 31.8%, O=C(O)CC1NC(=S)N(c2ccccc2)C1=O (stereo not given) 31.6%, O=C1NC(c2ccccc2)Nc2c1sc(=S)n2-c1ccccc1 (stereo not given) 32.5%, C#CCOc1c(Br)cc(/C=N/O)cc1OCC 17.9%, Cc1ccc(C(=O)NCCCNc2ccc(C(F)(F)F)cc2[N+](=O)[O-])cc1 46.6%, CCOC(=O)n1c(=O)n(Cc2ccccc2)c2ccccc21 47.1%, COCCNC(=O)c1ccc(C)c(S(=O)(=O)Nc2ccc(C)cc2)c1 27.9%, Cc1c(C)c2cc(Cl)c(O)c(CN3CCCCC3)c2oc1=O 35.6%, C/C(=C(\C#N)C(=O)NCc1ccccc1)N(C)C 34.8%, CN(C)S(=O)(=O)c1ccc(N2CCCC2)c(C(=O)Nc2nc3ccccc3s2)c1 42.1%, N#C/C(=C\c1ccc([N+](=O)[O-])o1)c1nc2ccccc2[nH]1 20.7%, Cc1ccc(CN2CCN(/N=C/c3cccs3)CC2)cc1 28.2%, COc1cc(NC(C)CCCN)c2ncccc2c1Oc1ccccc1 (stereo not given) 29.6%, Cc1ccc(S(=O)(=O)NC2=NCN(CCOC(=O)c3ccc([N+](=O)[O-])cc3)CN2)cc1 14.1%, COCCNC(=O)CCc1ccc(S(=O)(=O)Nc2ccc(C)cc2)cc1 25.9%, CCN1CCN(C(=S)Nc2ccc(Cl)c(Cl)c2)CC1 22.7%, O=C(c1ccc(F)cc1)c1cn(Cc2ccc(F)cc2)c2cc3c(cc2c1=O)OCCO3 44.1%, Cc1ccc2cc(CN(Cc3ccco3)C(=O)NC3CCCCC3)c(=O)[nH]c2c1C 42.8%, COC(=O)C(CCSC)NC(=O)Cn1ncc2c(=O)oc3ccccc3c21 (stereo not given) 42%, O=C(CN1CCN(c2cccc(Cl)c2)CC1)Nc1ccc(S(=O)(=O)N2CCOCC2)cc1 33.4%, O=C(Cc1ccc(Cl)cc1)Oc1cccc2cccnc12 29.8%, COc1cccc(C2c3c(-c4ccccc4O)n[nH]c3C(=O)N2Cc2ccco2)c1 (stereo not given) 47.1%, CCOC(=O)CSc1nnc(-c2ccccc2)c(=O)[nH]1 45%, CCCCNC(=O)C(=O)N/N=C/c1cccc(Br)c1 37.1%, CC(C)(C)c1cc(C(=O)O)n[nH]1 -9.25%, COC(=O)c1ccc(C(=O)OC)c(NC(=O)COC(=O)C2CCCCC2)c1 35.8%, CC1=CCC2C(=O)N(Cc3ccccc3)C(=O)C2C1 (stereo not given) 33.4%, Cc1sc2nc(SCC(=O)NCc3ccco3)n(Cc3ccccc3)c(=O)c2c1C 23.5%, CC(=O)NS(=O)(=O)c1ccc(NC(=O)CSc2ccccc2)cc1 18.9%, COC(=O)CSC1=C(C#N)C(=O)NC(c2ccccc2)S1 (stereo not given) 39.5%, CC1(C)CC(=O)c2cc(C(=O)O)c(=O)n(-c3ccccc3)c2C1 37.4%, CN(C)CCNC(=O)COc1ccc(Cl)cc1Cl 28.3%, O=C(CN1CCCCC1)Nc1cccc(Oc2ccccc2)c1 38.8%, Cn1c2c(c(=O)n(C)c1=O)C(NC(=O)C(C)(C)C)(C(F)(F)F)C(=O)N2 (stereo not given) 40.1%, Cc1cc(C)c(S(=O)(=O)Nc2ccc(OCC(=O)O)cc2)c(C)c1 29.1%, CCC(C(=O)NCc1ccco1)N(C(=O)CNS(=O)(=O)c1ccccc1)c1ccc(OC)cc1 (stereo not given) 32.8%, O=c1oc2ccccc2nc1/C=C(O)/C=C/c1ccc(F)cc1 47.2%, CC(C)c1nc2sc3c(=O)[nH]cnc3c2c2c1CCC2 23.9%, Cc1nc([N+](=O)[O-])c(Br)n1CC(=O)c1ccc(Cl)cc1 37.6%, N#CC1(C#N)CC(C=O)=C(N)C1(C#N)CC(=O)C12CC3CC(CC(C3)C1)C2 (stereo not given) 35.1%

inhibition, active:
O=C1O/C(=C/c2ccccc2)c2ccccc21 78.5%, CC(C)(C)c1ccc(/C=C/C(=O)c2ccc(NC3=NCCCS3)cc2)cc1 53.1%, Cn1c2ccccc2c(=O)c2c(=O)n(C3CCCCCC3)c(C3CCCCC3)nc21 53.2%, CNc1ccc(/C=C/C(=O)c2ccc3c(c2)OCCO3)cc1[N+](=O)[O-] 66.7%, Cc1ccc(CSCCNC(=O)CSCc2ccc([N+](=O)[O-])cc2)cc1 68.6%, O=C(Nc1ccc2oc(-c3ccccc3)nc2c1)c1ccco1 96.3%, CCc1ccc(S(=O)(=O)/N=C2/C=C(Sc3ncn[nH]3)C(=O)c3ccccc32)cc1 96%, CCOc1ccc(NC(=O)c2csc3c2CCCC3)cc1 70.2%, CCN(C(=O)c1ccco1)c1nnc(-c2ccc(OC)cc2)s1 51%, CCCSc1ccc2nc(-c3ccccc3)cn2c1 88.8%, O=C(NCc1ccco1)c1cnn2c1NC(c1ccc(Br)cc1)CC2C(F)(F)F (stereo not given) 63.1%, COc1ccc(-c2cc(-c3cc(OC)ccc3O)[nH]n2)cc1 57.5%, COc1ccc(NC(=O)CC2Sc3ncnn3C2=O)cc1 (stereo not given) 75.8%, CCOC(=O)c1cccnc1SCC(=O)NCc1ccccc1 54.2%, Clc1ccc2c(N/N=C/c3ccc(Br)cc3)ccnc2c1 55.6%, COc1ccc(C2NCCc3c2[nH]c2ccccc32)cc1CSc1nc2ccccc2s1 (stereo not given) 50%, Cc1cc(Br)ccc1OCCn1ccnc1 59.4%, Cc1cc(N2CCOCC2)ccc1/C=C\[N+](=O)[O-] 56.6%, O=C(N/N=C\c1cccc([N+](=O)[O-])c1O)C1COc2ccccc2O1 (stereo not given) 81.3%, COC(=O)Nc1sc2nc(C)cc(C)c2c1-n1cccc1 67.7%, Cc1ccc2sc(N(CCCN(C)C)C(=O)CCS(=O)(=O)c3ccccc3)nc2c1C 92.2%, Cc1ccc(C(=O)Oc2ccc3c(c2)ncn3C)cc1 61.9%, COc1cc(N2C(=O)CSC2=S)cc(OC)c1OC 81.3%, c1ccc2cc(CSCc3nc4ccccc4[nH]3)ccc2c1 71.4%, CC1(C)COC(/C=C/c2ccc([N+](=O)[O-])cc2)=N1 83.1%, O=C(Cc1cccs1)Nc1nc(-c2ccc(F)cc2F)cs1 74.7%, CCCc1nn(C)c(C(=O)Nc2cccc(C)c2)c1Cl 65.5%, O=[N+]([O-])c1cc(C(F)(F)F)ccc1NCCc1c[nH]c2ccc(O)cc12 70.5%, O=C(CCc1nc2ccccc2s1)Nc1ccccc1 80.2%, C/C(=N/Nc1ccc([N+](=O)[O-])cc1)c1ccc(C)cc1C 50.2%, Nc1ccc(C(=O)c2cccs2)cc1 54.2%, CCNC(=S)SCCOc1ccccc1C 79.3%, O=C(Cc1noc2ccccc12)Nc1ccc(Cl)cc1 61.3%, CCCC(=O)c1ccc(-c2ccccc2)cc1 57.2%, COC(=O)c1ccccc1NC(=O)C1CCCN(S(=O)(=O)c2ccc(OC)cc2)C1 (stereo not given) 76.4%, CSc1ccc2c(c1)N(CCC1CCCCN1C)c1ccccc1S2 (stereo not given) 81.8%, O=C1c2cccc(O)c2C(=O)c2c(O)cccc21 59.5%, CCn1ncc(C(=O)Nc2cccc(Cl)c2)c1C 54.3%, CC(C)NC(=O)CSc1nc(-c2ccccc2)cs1 52%, Cc1ccc(C(=O)Nc2ccc3nc(C)sc3c2)s1 87.8%, CC1=NNC(=O)/C1=C\c1cn(-c2ccccc2)nc1-c1cccs1 89.6%, COC(=O)c1cc(=O)n(-c2ccccc2)c(=Nc2ccccc2)s1 61.7%
